From PubChem BioAssay (NCI) come the findings set out here.

Test systems include NCI-H322M lung; HOP-62 NSCLC; NCI-H460 lung; HOP-92 NSCLC; NCI-H522 lung; A549/ATCC NSCLC; 786-0 renal; COLO 205 colon; DU-145 prostate.
Common to all, as to test: NCI-60 one-dose screen, 48 h (100 = growth as untreated, 0 = no growth, -100 = all killed)
Holding throughout (conditions): 10 µM unless noted

The panel holds about 83,000 compounds, 20% with a hit somewhere; the sample as a whole holds those more often.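 The endpoint reported here, percent growth, reads 100 for growth as untreated, 0 for no net growth and -100 for all cells dead.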 A number with no mark means an inactive call. The source made the active and inactive calls. How the source made its calls: active means growth percent below 10; inactive means the rest.

Regarding `CC(=O)Nc1cc(F)cc(-c2ccc3[nH]cc(-c4ccccc4)c3n2)c1`, the growth was 33.4% in the test on NCI-H322M lung; 3.09% (active) in the test with HOP-62 NSCLC; 3.95% (active) with NCI-H460 lung; 0.206% (active) with HOP-92 NSCLC; -67.6% (active) in the test with NCI-H522 lung; 20.1% in the test on A549/ATCC NSCLC. For the same compound, the growth is 1.48% (active) in the test on 786-0 renal, -68.2% (active) in the test with COLO 205 colon and 39.8% with DU-145 prostate.
Regarding `Oc1c(Cl)cc(Cl)c2ccc(CN3CCCCC3)nc12`, the growth was 37.9% with NCI-H322M lung; 48.1% with HOP-62 NSCLC; 22.2% with NCI-H460 lung; 48.6% with HOP-92 NSCLC; 34% with NCI-H522 lung; 36.1% in the test with 786-0 renal. In addition, the values for the growth in the test with COLO 205 colon and in the test with DU-145 prostate were 79.9% and 44%, respectively.
With `CS(=O)(=O)c1ccc(-n2cc(/C=C/C(=O)c3ccc(NC(=O)CO[N+](=O)[O-])cc3)c(-c3ccc(Cl)cc3)n2)cc1`, the growth with NCI-H322M lung was 97.1%; in the test on HOP-62 NSCLC, 103%; with NCI-H460 lung, 106%; with HOP-92 NSCLC it was 90.2%; in the test on NCI-H522 lung it was 103%; in the test on A549/ATCC NSCLC it was 91.8%. Also, the growth in the test with 786-0 renal is 67.6%; in the test on COLO 205 colon it was 111%; with DU-145 prostate it was 101%.
As to `CCCC(=O)NC(c1cccnc1)c1cc(C)c2cccnc2c1O` (centres undefined), the growth with NCI-H322M lung was 32.4%; with NCI-H460 lung, 19.3%; in the test on HOP-92 NSCLC, 49.1%; in the test on NCI-H522 lung, 22.2%; in the test on 786-0 renal it was 38.9%; with COLO 205 colon, 12.7%. In the test with DU-145 prostate, the growth was 47.2%.
Regarding `COc1ccccc1C(=O)CSc1nc(Nc2ccc(S(N)(=O)=O)cc2)c2ccccc2n1`, the growth with NCI-H322M lung was 82.6%; in the test on HOP-62 NSCLC, 86.7%; in the test with NCI-H460 lung, 85.1%; in the test with HOP-92 NSCLC it was 89.6%; in the test on NCI-H522 lung, 90.5%; with A549/ATCC NSCLC, 98.5%. For the same compound, the figures for the growth in the test with 786-0 renal, in the test with COLO 205 colon and in the test on DU-145 prostate were 91%, 107% and 96.9%, respectively.
Regarding `Nc1nc(N)c2c(n1)NC(c1ccc(F)cc1)CC(c1ccc(Nc3nc(NCCO)nc(Nc4ccc(Cl)cc4)n3)cc1)=N2` (centres undefined), the growth is 29.1% in the test on NCI-H322M lung; 68.1% with HOP-62 NSCLC; -54.5% (active) in the test with NCI-H460 lung; -65.5% (active) in the test with HOP-92 NSCLC; -18.4% (active) with NCI-H522 lung; -71.1% (active) in the test with 786-0 renal. Also, the values for the growth in the test on COLO 205 colon and in the test on DU-145 prostate were 28.4% and 12.2%, respectively.
For the compound `CSCCC(C(=O)O)N1C(=O)/C(=C/c2ccc(O)c(O)c2)SC1=S` (centres undefined), the growth is 91.8% in the test on NCI-H322M lung; 100% in the test on HOP-62 NSCLC; 109% in the test on NCI-H460 lung; 108% with HOP-92 NSCLC; 102% in the test with NCI-H522 lung; 108% in the test with A549/ATCC NSCLC. Also, the figures for the growth with 786-0 renal, with COLO 205 colon and with DU-145 prostate were 94.4%, 123% and 108%, respectively.
Consider `Nc1c(C(=O)Nc2ccc(Cl)cc2)sc2nc(-c3cnccn3)cc(-c3cccs3)c12`, for which the growth is 70.2% in the test with NCI-H322M lung; 44.4% in the test on HOP-62 NSCLC; 63.1% in the test on NCI-H460 lung; 52.6% with HOP-92 NSCLC; 93% with NCI-H522 lung; 68.8% in the test on A549/ATCC NSCLC. Moreover, the growth in the test on 786-0 renal was 71.2%; with COLO 205 colon, 95.7%; in the test with DU-145 prostate it was 70.3%.
For the compound `O=C1c2c(c3c4cc(Br)ccc4[nH]c3c3ccc4ccccc4c23)C(=O)N1CCO`, the growth was 96.8% in the test with NCI-H322M lung; 96.3% in the test with HOP-62 NSCLC; 62.5% in the test on NCI-H460 lung; 103% in the test on HOP-92 NSCLC; 76.5% with NCI-H522 lung; 100% in the test with 786-0 renal. Also, the growth in the test with COLO 205 colon is 92%; in the test with DU-145 prostate it was 103%.
As for `CS(=O)(=O)c1ccc(-c2nc3ccccn3c2-c2nc3ccc([N+](=O)[O-])cc3[nH]2)cc1`, the growth was 92% in the test on NCI-H322M lung; 101% with NCI-H460 lung; 93.7% in the test with HOP-92 NSCLC; 92.4% in the test on NCI-H522 lung; 99.8% in the test on A549/ATCC NSCLC; 101% in the test with 786-0 renal. The growth with COLO 205 colon is 103%; in the test with DU-145 prostate it was 99.8%.
Take `NS(=O)(=O)c1cccc(Nc2nc(SCC(=O)c3ccc(Cl)cc3)nc3ccccc23)c1`: the growth with NCI-H322M lung is 81.5%; with HOP-62 NSCLC, 36.2%; with NCI-H460 lung, 48.4%; with HOP-92 NSCLC, 24.5%; with NCI-H522 lung, 59.4%; in the test with A549/ATCC NSCLC, 79.5%. Moreover, the growth was 74.4% in the test on 786-0 renal, 105% in the test with COLO 205 colon and 78.3% in the test on DU-145 prostate.
In the case of `CC(C)NC(=O)c1cc(-c2ccc(NC(=O)Nc3ccc(N4CCOCC4)c(C(F)(F)F)c3)cc2)nc2cccnc12`, the growth in the test on NCI-H322M lung was 91.2%; in the test on NCI-H460 lung, 55.2%; in the test with HOP-92 NSCLC, 72.3%; with NCI-H522 lung it was 87%; with A549/ATCC NSCLC, 62.4%; with 786-0 renal, 17%. Further, the growth in the test with COLO 205 colon is 99.7%; in the test with DU-145 prostate it was 78.9%.
Take `CC(=O)Oc1ccccc1C(=O)Nc1ccc(C(=O)/C=C/c2cccs2)cc1`: the growth in the test with NCI-H322M lung is 106%; in the test with HOP-62 NSCLC it was 101%; in the test on NCI-H460 lung it was 116%; in the test with HOP-92 NSCLC, 108%; with NCI-H522 lung, 102%; in the test with A549/ATCC NSCLC it was 104%. For the same compound, the growth was 88.7% in the test with 786-0 renal, 126% in the test with COLO 205 colon and 113% with DU-145 prostate.
For `O=C1C2=C(C(=O)c3c(O)cccc31)C(c1ccco1)c1sc(=O)[nH]c1S2` (centres undefined), the growth was -97.7% (active) with NCI-H322M lung; -72.2% (active) in the test on HOP-62 NSCLC; -4% (active) in the test on NCI-H460 lung; 69.5% with HOP-92 NSCLC; -5.29% (active) with NCI-H522 lung; -47.7% (active) with A549/ATCC NSCLC. Also, the growth in the test on 786-0 renal was 62.3%; in the test with COLO 205 colon, -89.4% (active); in the test with DU-145 prostate, -93.9% (active).
